# From PubChem BioAssay (EPA / NIEHS)
# Where “and” joins values, the source holds several entries; their conditions need not be identical. Identical values can stand only once. A structure can be active in one record and inactive in another. Calls of active or inactive are those of the source. How the source made its calls: active means hit-call score of the fitted dose curve at least 0.9, where 1 is the maximum; inactive means score below 0.9.
# Assay: ATG_TGFb_CIS: Attagene CIS-FACTORIAL HepG2 Assay for human Transforming Growth Factor (TGF) (AID 2282967)
# Details: HepG2 Attagene CIS TGFb reporter, mRNA transcription; actives raise or lower the signal
# Procedure, shortened: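 After a 24-hour incubation with compound, transfected HepG2 cells were lysed for RNA; reporter cDNA was amplified, fluorescently end-labeled and separated by CE. DMSO served as baseline for bidirectional fits.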
SMILES,outcome,AC50
C[C@]12CCC(=O)C=C1CC[C@@H]1[C@@H]2CC[C@@]2(C)[C@H]1CC[C@]2(C)O,inactive,
Cc1ccccc1CO[C@@H]1C[C@@]2(C(C)C)CC[C@]1(C)O2,inactive,
CCC(C)c1cc([N+](=O)[O-])cc([N+](=O)[O-])c1O (stereo unspecified),inactive,
c1cc2ccc3cccc4ccc(c1)c2c34,inactive,
Cc1ccccc1O,inactive,
CCC(=O)O[C@H]1CC[C@H]2[C@@H]3CCC4=CC(=O)CC[C@]4(C)[C@H]3CC[C@]12C,inactive,
CC(C)(c1ccccc1)c1ccc(O)cc1,inactive,
ClC(Cl)=C(c1ccc(Cl)cc1)c1ccc(Cl)cc1,inactive,
O=C(O)C(F)(F)C(F)(F)C(F)(F)C(F)(F)C(F)(F)C(F)(F)C(F)(F)C(F)(F)C(F)(F)F,inactive,48.9 µM (active) and 14.6 µM (active)
CO/C=C(/C(=O)OC)c1ccccc1COc1cccc(C(F)(F)F)n1,inactive,
OCC(O)CO,inactive,
Oc1c(Cl)c(Cl)c(Cl)c(Cl)c1Cl,inactive,13.2 µM (active)
Clc1ccc(C(c2ccccc2Cl)C(Cl)(Cl)Cl)cc1 (stereo unspecified),inactive,
N#Cc1ccc(N(CC(N)=O)CC(F)(F)F)cc1C(F)(F)F,inactive,
Cc1ccccc1[N+](=O)[O-],inactive,
CCOC(=O)C(O)(c1ccc(Cl)cc1)c1ccc(Cl)cc1,inactive,
Sc1ccccc1,inactive,

SMILES,outcome,AC50
Clc1ccc(Cl)cc1,inactive,
CN(C)CCO,inactive,
Cc1cc(-c2ccc(N)c(C)c2)ccc1N,inactive,
CCCCCCCCCc1ccc(O)cc1,inactive,
CC(C)C(=O)OCC(C)(C)C(OC(=O)C(C)C)C(C)C (stereo unspecified),inactive,
CC(C)(O)C(=O)Nc1ccc([N+](=O)[O-])c(C(F)(F)F)c1,inactive,
CCOP(=S)(OCC)SCSC(C)(C)C,inactive,
O=C(O)C(F)(F)C(F)(F)C(F)(F)C(F)(F)C(F)(F)C(F)(F)C(F)(F)C(F)(F)F,inactive,48.2 µM (active) and 72.7 µM (active)
CC(c1ccc(O)cc1)(c1ccc(O)cc1)c1ccc(O)cc1,inactive,
COc1ccc(O)c(C(C)(C)C)c1,inactive,
Oc1ccc(C(c2ccc(O)cc2)(C(F)(F)F)C(F)(F)F)cc1,inactive,
CCNc1nc(NC(C)C)nc(SC)n1,inactive,
O=S(=O)(O)C(F)(F)C(F)(F)C(F)(F)C(F)(F)C(F)(F)C(F)(F)F,inactive,
ClC1=C(Cl)[C@]2(Cl)[C@@H]3[C@H]4C[C@H]([C@@H]5O[C@H]45)[C@@H]3[C@@]1(Cl)C2(Cl)Cl,inactive,
CCCCCCCCOC(=O)c1ccccc1C(=O)OCCCCCCCC,inactive,
Nc1ccc(-c2ccc(N)cc2)cc1,inactive,
